MITF primary – blocks human microphthalmia-associated transcription factor; O75030; AlphaScreen MITF homodimerization, bead proximity signal; inhibition, % at 2.6 µM; 0.91% of 650,000 active; AID 1259374; in the data active = inhibition above about 50%;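 also: 0% = vehicle wells with protein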
TEAD-YAP inh – TEAD-YAP interaction inhibition; HEK-TIYL cells, TEAD-Gal4/YAP UAS-luciferase luminescence; 1.4% of 640,000 active; AID 1259422; inhibition, % at 9.12 µM; in the data active = inhibition above about 32%;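 also: 0% = median of test compound wells and 100% = reference inhibitor wells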
GPR151 activ – activates the human receptor GPR151 | Q8TDV0 | PathHunter beta-arrestin GPR151 cells, luminescence | activation, % at 11.2 µM | 1% of 650,000 active; in the data active = activation above about 4.9%;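 also: 0% = median of compound wells and 100% = cells with positive control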
FBW7 activator – human FBW7 E3 ligase activation, primary screen; Q969H0; AlphaScreen FBW7–phospho-cyclin E peptide binding, activator screen; normalized activity (activation), % at 26.1 µM; 0.13% of 650,000 active; AID 1259310; in the data active = normalized activity above about 1.9%;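 also: purified mutant Fbw7 with reduced substrate affinity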
GPR151 conf act – human GPR151 activation, confirmation screen; shares compounds with GPR151 activ; GPR151 PathHunter beta-arrestin cells, luminescence, 90 min; % of EA-reagent control over plate median; activation, % at 11.2 µM; 6,700 tested, under 10 active; AID 1508609;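 active = mean percent activation across replicates above the confirmation screen cutoff of 4.91%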
GPR119 ag – counter-screen for GPR151 activators: effect on human GPR119; 0.3% of 6,700 active; AID 1508611; shares compounds with GPR151 activ; GPR119 PathHunter beta-arrestin cells, luminescence, 90 min; 0 = compound-well median, 100 = enzyme-acceptor control; activation, % at 11.2 µM;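 active = mean percent activation in the counterscreen above 29.09%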;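 also: counterscreen on off-target GPR119 to flag nonselective hits from the GPR151 activator screen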
Target sequence (Q8TDV5 whole entry, looked up): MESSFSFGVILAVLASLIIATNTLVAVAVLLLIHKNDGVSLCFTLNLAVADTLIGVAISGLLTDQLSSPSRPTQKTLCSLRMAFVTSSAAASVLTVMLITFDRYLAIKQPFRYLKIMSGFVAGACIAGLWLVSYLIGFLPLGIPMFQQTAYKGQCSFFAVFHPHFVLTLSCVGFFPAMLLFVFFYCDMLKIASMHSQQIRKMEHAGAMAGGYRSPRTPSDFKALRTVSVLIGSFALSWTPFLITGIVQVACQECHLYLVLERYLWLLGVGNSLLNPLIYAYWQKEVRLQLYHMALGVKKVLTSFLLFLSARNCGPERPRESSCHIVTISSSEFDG
Active calls of the source: *; . = not tested or not shown. An excerpt weighted towards active compounds, which were near 3.5% of everything screened.

SMILES	MITF primary	TEAD-YAP inh	GPR151 activ	FBW7 activator	GPR151 conf act	GPR119 ag
COc1cccc(/C=N\Nc2nnc3c(n2)[nH]c2c(C)cccc23)c1	9	2	-1	0	.	.
COc1ccc(CCNc2nc(Nc3ccc(-n4ccnc4)cc3)nc3c2ncn3C2CCCCC2)cc1	16	13	6.1*	0	0	2
CC1(C)CC(=O)C=C(NCC2NCCc3ccccc32)C1 (stereo not drawn)	-6	-4	4	0	.	.
O=C(NCCc1ccccc1)C(=O)NCC1CCCN1S(=O)(=O)c1cccs1 (stereo not drawn)	9	6	7.3*	0	-1	-10
O=C(O)CNc1c2ccccc2nc2ccccc12	16	-5	1	0	.	.
CC(=O)c1cccc(-c2cnc3c(NC(CO)C(C)C)nccn23)c1 (stereo not drawn)	-3	4	-1	-1	.	.
COCCN1C(=O)/C(=C/c2ccccc2OC)SC1=S	18	3	0	0	.	.
Cc1cccc(Nc2nc3nonc3n3cnnc23)c1C	-3	-2	5.8*	0	1	6
Cc1ccc(C(=O)N2CCN(Cc3ccc4c(c3)OCO4)CC2)o1	5	2	10*	0	0	-12
CCn1nnnc1SCC(=O)Nc1cccc(NC(C)=O)c1	-13	-8	0	0	.	.
CCCCOC(=O)C1=C(C)N(C)C(=O)NC1c1ccccc1Cl (stereo not drawn)	-4	15	7.2*	0	0	-9
CC(C)Oc1ccc(/C=N/NC(=O)C(=O)NC2CCCCC2)cc1	-9	-6	1	0	.	.
CCOc1ccccc1OCCN[C@H](C)Cc1ccc(OC)c(S(N)(=O)=O)c1	-16	-2	6.8*	0	0	0
CN(Cc1ccn[nH]1)C(=O)c1cccc(OC2CCN(C(=O)C3CC3)CC2)c1	5	2	4.9*	0	-1	-22
COc1nc(NCCN(C(C)C)C(C)C)nc(-c2ccccc2)n1	6	4	0	0	.	.
CNC(=O)Cn1ncc2c3ccccc3n(Cc3c(C)cc(C)cc3C)c2c1=O	6	14	0	0	.	.
COc1ccc(/C=C2/NC(=O)N(c3cccc(Cl)c3)C2=O)c(OC)c1	18	-6	5.7*	0	2	3
COC(=O)c1c(NC(=O)c2ccc([N+](=O)[O-])cc2)sc(C(=O)N2CCOCC2)c1C	13	-1	5.5*	0	1	4
O=C(OCCOc1ccc(Br)cc1)c1cccnc1Cl	-6	4	1	0	.	.
CN1CC(=O)N(CCCC(=O)OCc2ccc(C#N)cc2)C1=O	-1	-2	7.7*	0	1	7
CC(C)CCNC(=O)c1noc2c1COc1ccccc1-2	3	-72	6.6*	0	-1	-18
O=C(CCN1CCN(C2c3ccccc3-c3ccccc32)CC1)Nc1ccccc1F	6	-4	5.1*	0	1	10
COc1ccc(OC)c(S(=O)(=O)Nc2cc(SCC(=O)O)c(O)c3ccccc23)c1	13	-11	2	-1	.	.
CN1CCN(C(=O)c2ccc(NC(=O)Cn3nc(-c4ccccc4F)ccc3=O)cc2)CC1	16	3	-1	0	.	.
COC(=O)C(CCSC)NC(=O)c1ccc(Cl)cc1Cl (stereo not drawn)	8	-4	9.7*	0	1	10
SMILES	MITF primary	TEAD-YAP inh	GPR151 activ	FBW7 activator	GPR151 conf act	GPR119 ag
CN(C)c1cccc2c(S(=O)(=O)Nc3nccnc3-c3ccc(C=O)cc3)cccc12	2	2	5.9*	0	2	-7
CN(C)CCNc1ccc(-c2ccccc2C=O)cn1	20	-6	-1	0	.	.
O=C(NCc1nnc2n1CCN(C/C(Cl)=C/c1ccccc1)CC2)c1cccc(F)c1	-4	2	9.2*	0	1	14
O=C(O)c1cccc(NCc2cccc3ccccc23)c1	10	-19	11*	0	0	3
Cn1ncc2c(NCCc3ccc(Cl)cc3Cl)ncnc21	1	28	5.0*	0	3	35*
Cc1cc(N(CC(=O)NC2CCCCC2)S(C)(=O)=O)ccc1Br	-9	7	8.1*	0	1	10
CSC1=C(C#N)C(c2cccs2)C2=C(CCCC2=O)N1 (stereo not drawn)	-3	-2	0	-1	.	.
O=C(Cn1ncn2nc(-c3cccs3)cc2c1=O)NC1CCCc2ccccc21 (stereo not drawn)	6	2	1	0	.	.
COc1cc2nc(=S)n3[nH]c(CCn4c(C)nc5ccccc54)nc3c2cc1OC	7	-2	5.5*	0	0	-2
CCCN(C(=O)c1cccc(N)c1)c1c(C)n(C)n(-c2ccccc2)c1=O	16	7	5.5*	0	0	11
Cc1cc(C)n2c(SCC(=O)NC(=O)NC(C)(C)C)nnc2n1	1	7	5.5*	0	0	6
CCOc1ccc(/C(O)=C2/C(=O)C(=O)N(CCN(CC)CC)C2c2ccc(OC)c(OC)c2)cc1C (stereo not drawn)	0	-10	6.6*	0	0	-5
NS(=O)(=O)c1ccc(CCNC(=O)c2ccccc2Oc2ccccc2)cc1	-8	-1	6.7*	-1	-1	-4
O=C(O)c1ccccc1/C=N/Nc1ccnc2cc(Cl)ccc12	11	9	0	0	.	.
CCc1cc2c(=O)c(-c3ccc4c(c3)OCCO4)coc2cc1OC(C)C(=O)OC (stereo not drawn)	4	4	6.8*	1	3	-1
OC(c1ccccc1)c1ccccn1 (stereo not drawn)	6	8	2	0	.	.
COc1ccc(NC(=O)C(Cc2ccccc2)N2C(=O)C3C4C=CC(C4)C3C2=O)cc1 (stereo not drawn)	12	7	0	1	.	.
C/C(=N\Nc1cc(-n2cc(C)cn2)ncn1)c1cccc([N+](=O)[O-])c1	14	10	19*	0	0	4
COc1ccc2oc(=O)c(-c3ccccn3)cc2c1	-1	-19	-8	0	.	.
COc1ccc(C(=O)NCc2nnc(SCC(=O)c3ccccc3)n2C)cc1	13	-6	6.5*	0	-1	1
Cc1ccc(C(=O)c2cc([N+](=O)[O-])ccc2N2CCOCC2)cc1	10	9	0	0	.	.
CCOC(=O)c1cnc2c(OC)cccc2c1Nc1ccccc1OC	-3	7	-1	0	.	.
CCCN1C(=O)C[n+]2ccccc2C1C(=O)Nc1c(C)cccc1C (stereo not drawn)	19	1	0	0	.	.
CCCCN1CCN(c2ccc(OC)cc2)C1=O	-8	-50	-2	0	.	.
CC(C)(C)C(=O)/C=C(/N)c1ccccn1	-15	-7	0	0	.	.
